Reference: PubChem BioAssay AID602310 (National Center for Advancing Translational Sciences (NCATS), 2012)
Hit rate of the full screen: of about 410,000 compounds, about 310 (0.076%) were called active. Entries that show only a call come without a potency. About 2% were inconclusive and are not listed. This is one part of a sample in which actives are shown more often than they occur. Calls follow the shape of the dose curve; as a rule, active = well fitted curve in the direction sought with a large enough effect; inconclusive = small, poorly fitted or top-dose-only effect; inactive = flat fitted curve, though single readings scatter.

Each molecule was assayed against DNA dC->dU-editing enzyme APOBEC-3G (Homo sapiens) (UniProt Q9HC16) (assay: qHTS for Inhibitors of Vif-A3G Interactions: qHTS). Conditions: HeLa A3G-eYFP + Vif (tagged APOBEC3G with the HIV-1 protein that degrades it), YFP fluorescence, overnight; series mostly up to 46.1 µM.
Sequence of DNA dC->dU-editing enzyme APOBEC-3G (Homo sapiens) (Q9HC16 whole entry, looked up): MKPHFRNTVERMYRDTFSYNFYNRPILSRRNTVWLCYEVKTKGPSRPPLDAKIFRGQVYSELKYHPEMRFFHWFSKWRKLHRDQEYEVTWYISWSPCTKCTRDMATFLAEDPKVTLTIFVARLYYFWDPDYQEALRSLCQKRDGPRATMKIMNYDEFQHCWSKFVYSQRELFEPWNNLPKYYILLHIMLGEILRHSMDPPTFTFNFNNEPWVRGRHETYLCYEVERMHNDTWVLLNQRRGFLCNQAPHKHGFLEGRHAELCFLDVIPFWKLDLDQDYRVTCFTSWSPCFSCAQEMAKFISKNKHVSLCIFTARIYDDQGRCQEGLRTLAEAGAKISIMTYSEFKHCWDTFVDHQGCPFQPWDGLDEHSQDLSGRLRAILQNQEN
From the text: The recent discovery and characterization of host restriction factors, which provide a potent defense to invading retroviruses, has provided new targets for antiviral drug development. APOBEC3G (A3G) and APOBEC3F (A3F) are potent cytidine deaminases that block HIV-1 replication; HIV-1 expresses the Vif protein, which counteracts A3G and A3F by binding to them and inducing their proteasomal degradation. The Vif-A3G and Vif-A3F interactions provide two potential targets for development of small molecules which can interfere with the ability of Vif to degrade A3G or A3F. […] To identify inhibitors that can interfere with Vif mediated degradation of A3G and A3F, we have developed Hela cell lines that stably express A3G or A3F tagged with eYFP at the C-terminal end (A3G-eYFP or A3F-eYFP, respectively) and Vif. In the absence of an inhibitor, Vif induces degradation of A3G-eYFP and A3F-eYFP, and the cells are not fluorescent. In the presence of an inhibitor, it is expected that Vif will be unable to degrade A3G-eYFP and/or A3F-eYFP, resulting in an increase in yellow fluorescence. In this assays Vif A3G was screened against the Molecular Library Small Molecule Repository (MLSMR). NIH Chemical Genomics Center [NCGC] NIH Molecular Libraries Probe Centers Network [MLPCN] MLPCN Grant: MH093245 Assay Submitter (PI): Vinay Pathak, National Cancer Institute
5 uL of 700 cells/well of A3G-YFP cells are dispensed into black, clear bottom plates. The plates are incubated overnight at 37 deg C. 23 nL of compounds are added by pintool. The plates are incubated overnight at 37 deg C and then read on the TTP Acumen (Ex 488/ Em 500-530).
Also: nearly all actives have a fitted effect of over 60% in size.
Potency is read from the fitted curve at half-maximal effect.

Structure (SMILES) | Potency
CCc1cccc(CC)c1NC(=O)Cn1c(=O)c(-c2cc(C)ccc2NC(C)=O)nc2ccccc21 | inactive
O=C(O)C1=C/C(=C/C=[N+]2c3cc(O)c(O[C@H]4OC(CO)[C@@H](O)[C@@H](O)[C@@H]4O)cc3C[C@@H]2C(=O)[O-])C[C@H](C(=O)O)N1 (some centres not stated) | inactive
Cc1ccc(C=O)cc1Cl | inactive
COc1cccc(C(=O)NC(=O)Nc2ccc(-c3cc(C(F)(F)F)nn3-c3ccccc3)cc2)c1 | inactive
CCc1nn(CC(=O)Nc2cccc(C)c2C)c(=O)c2cc3sccc3n12 | inactive
Cc1ccc(CSc2oc(-c3cccs3)nc2S(=O)(=O)c2ccc(C)cc2)cc1 | inactive
Nc1ncnc2nnsc12 | inactive
Cc1oc2c(c1C(=O)Nc1ccc(F)c(F)c1)C1=NCCN1C=N2 | inactive
C[n+]1ccc(/C=C/c2c[nH]c3ccccc23)cc1 | 11.2 µM (active)
CCOC(=O)c1ccc(NC(=O)c2c(NCc3cccs3)sc3c2CCCC3)cc1 | inactive
CCOc1ccc(N(CC)S(=O)(=O)N2CCCC(C(=O)NCc3ccc(Cl)cc3)C2)cc1 (configuration not stated) | inactive
COc1ccc(OCC(=O)Nc2cccc(C(=O)OCc3cc(=O)n4nc(C)sc4n3)c2)cc1 | inactive
O=C1O/C(=C\c2ccc(O)cc2)C(O)=C1c1ccc(O)cc1 | inactive
Cc1ccc2nc(/C(C#N)=C/c3ccccc3F)[nH]c2c1 | inactive
CC(C)c1ccc(NC(=O)Cn2c3ncccc3c(=O)n2-c2ccccc2)cc1 | inactive
CN(C)c1cccc2ccccc12 | inactive
CCc1ccc(S(=O)(=O)n2ccnc2)cc1 | inactive
O=C(Nc1ccccc1C(F)(F)F)c1nc(S(=O)(=O)Cc2ccccc2F)ncc1Cl | inactive
COc1ccc2[nH]c3c(c2c1)CCN(C(=O)CCC1CCCC1)C3c1ccc(F)cc1 (configuration not stated) | inactive
Cc1ccc(S(=O)(=O)c2nc(-c3ccco3)oc2SCC(=O)Nc2ccc(F)cc2)cc1 | inactive
O=S(=O)(c1cccc(C(F)(F)F)c1)N1CCN(c2nc(-c3cccs3)nc3ccccc23)CC1 | inactive

Structure (SMILES) | Potency
CC1CCc2noc(NC(=O)c3ccc([N+](=O)[O-])cc3)c2C1 (configuration not stated) | inactive
CC(C)(C)C1CCC(NC(=O)c2cnn3c2NC(=C2CC2)C=C3C(F)F)CC1 (configuration not stated) | inactive
Cc1ccc2nc(/C(C#N)=C/c3ccc(-c4ccc(C(=O)OC(C)C)cc4)o3)[nH]c2c1 | 2 µM (active)
N#CC1=C(N)Oc2c(sc3ccccc23)C1c1ccco1 (configuration not stated) | 11.2 µM (active)
CN(C)c1ccc(C=Nc2ccc(/C=C/c3ccnc4ccccc34)cc2)cc1 | inactive
CCn1c(CNC(=O)C23CC4CC(CC(C4)C2)C3)nnc1SCC(=O)Nc1ccc(OC)cc1 | 10 µM (active)
COc1cc(C)ccc1OCCSc1nc2ccc(NC(=O)c3ccc(C)cc3)cc2s1 | inactive
CNCCCOc1cc2nc(N3CCCN(C)CC3)nc(NC3CCN(C)CC3)c2cc1OC | inactive
COc1cc2[nH]c(C)c(CCN3CCN(c4ccccc4)CC3)c2cc1OC | inactive
Cc1ccccc1CSCCNC(=O)C1CCN(S(=O)(=O)Cc2ccccc2)CC1 | inactive
CCOc1ccc(-c2cc3nc(C4CCN(C(=O)OC(C)(C)C)CC4)c(C(=O)Nc4ccc(C(=O)OC)cc4)cn3n2)cc1 | inactive
COc1cccc(/C=N/NC(=O)c2[nH]nc3c2CCc2ccccc2-3)c1O | 8.91 µM (active)
CCS(=O)(=O)N1CCc2cc(C(=O)NCc3ccc(C)cc3)ccc21 | inactive
CCN(CC)/[N+]([O-])=N/OCOC(=O)Cc1c(C)n(C(=O)c2ccc(Cl)cc2)c2ccc(OC)cc12 | inactive
CCn1c(CNc2ccc(OC)cc2)nnc1SCC(=O)c1ccc(OC)cc1 | inactive
O=C(OC12CC3CC(CC(C3)C1)C2)c1ccc(NCc2cc(O)ccc2O)cc1 | 6.31 µM (active)
CC1(C)C=Cc2c(ccc(C(=O)/C=C/c3ccccc3)c2O)O1 | inactive
CS(=O)c1ccc(/C=C2\C=Cc3ccccc32)cc1 (configuration not stated) | inactive
Cc1cccn2c(=O)c3cc(C(=O)NC(C)c4ccccc4)c(=N)n(CCCO)c3nc12 (configuration not stated) | inactive
Brc1cccc(-c2nnn3c2nc(NC2CCCCC2)c2ccccc23)c1 | inactive
Cn1nnnc1SCCNCc1ccc(Cl)c(Cl)c1 | inactive

Structure (SMILES) | Potency
Cc1csc(NCC(=O)c2c[nH]c3ccccc23)n1 | inactive
CCc1cc2c(cc3c(=O)n(CC(=O)N4CCN(c5cc(Cl)ccc5C)CC4)nc(CC)n32)s1 | inactive
Cc1ccc(NC(=O)CCCn2c(=O)c3cccn3c3ccccc32)cc1Cl | inactive
COc1ccc(CNC(=O)Cn2nnc(-c3ccc(S(C)(=O)=O)cc3)n2)cc1 | inactive
COC(=O)c1ccc(OC)c(Cn2c(=O)n(Cc3ccccc3)c(=O)c3c2c2cc(OC)ccc2n3C)c1 | inactive
Cc1ncc(CO)c(/C=N/NC(=O)c2cccc(S(=O)(=O)N3CCCC3)c2)c1O | inactive
CCOc1ccccc1C(=O)NCc1ccc2c(c1)CCN2C(=O)c1ccc(F)cc1 | inactive
C/C=C/NNC(=O)Cc1ccc(OC)cc1 | inactive
CS(=O)(=O)c1ccc(-c2nnc(NC(=O)c3ccc4c(c3)OCCO4)o2)cc1 | inactive
COc1cc(OC)c(OC)cc1/C=C1\C=Cc2ccccc21 | inactive
COC(=O)c1cc(NC(=O)CCS(=O)(=O)c2cc(Br)cc3c2N(C(=O)C2CC2)CC3)cc(C(=O)OC)c1 | inactive
CCC(=O)N1CCc2cc(Br)cc(S(=O)(=O)CCC(=O)NCc3ccccc3OC)c21 | inactive
NC(=O)Nc1ccc(/C=C/c2ccnc3ccccc23)cc1 | inactive
COc1ccc(S(=O)(=O)NCC(c2ccc(N(C)C)cc2)N2CCc3ccccc32)cc1OC (configuration not stated) | inactive
CCCCOc1ccc(C(=O)N2CC(=O)Nc3ccc(Br)cc3C2c2ccc(F)cc2)cc1 (configuration not stated) | inactive
CN(N=O)c1ccc(C=C2c3ccccc3-c3ccccc32)cc1 | inactive
Cc1c(-c2nsc(NC(=O)c3cccc(Cl)c3)n2)nnn1-c1ccccc1C(F)(F)F | inactive
O=C(C[n+]1ccncc1)c1ccc2c(c1)CCCC2 | inactive
CN(C)C1=C2C=CC=CC2/C(=C2/C=Cc3ccccc32)C=C1 (configuration not stated) | inactive
CCCCS(=O)(=O)c1oc(-c2cccs2)nc1S(=O)(=O)c1ccccc1 | inactive
